Measurements reported in PubChem BioAssay (EPA / NIEHS).
Records with an inconclusive call do not appear. The source made the active and inactive calls. The calls were made as follows: active = hit-call score of the fitted dose curve at least 0.9, where 1 is the maximum; inconclusive = response in the unintended direction; inactive = score below 0.9.

Legend:
[1] = molecular target: D(1A) dopamine receptor (Homo sapiens) (UniProt P21728); assay: NVS_GPCR_hDRD1: NovaScreen (NVS) G Protein-Coupled Receptor Assay for human Dopamine Receptor D1 (DRD1) (AID 2283269)
Sequence of D(1A) dopamine receptor (Homo sapiens) (P21728 whole entry, looked up): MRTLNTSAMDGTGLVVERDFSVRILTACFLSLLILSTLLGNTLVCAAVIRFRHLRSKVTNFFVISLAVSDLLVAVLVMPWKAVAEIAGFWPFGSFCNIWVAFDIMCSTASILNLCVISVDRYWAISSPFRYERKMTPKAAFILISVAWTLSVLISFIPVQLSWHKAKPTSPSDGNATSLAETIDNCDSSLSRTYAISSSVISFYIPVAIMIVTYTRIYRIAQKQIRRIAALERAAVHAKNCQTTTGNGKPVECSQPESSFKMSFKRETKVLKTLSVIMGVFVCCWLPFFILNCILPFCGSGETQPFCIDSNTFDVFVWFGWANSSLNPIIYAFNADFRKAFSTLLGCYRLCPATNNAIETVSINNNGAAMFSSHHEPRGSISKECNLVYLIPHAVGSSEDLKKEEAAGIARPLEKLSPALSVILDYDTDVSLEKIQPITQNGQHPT
Procedure, shortened: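 Cell-free competition with radioligand, filter-trapped and scintillation-counted 1 h post-dose, using HEK293-derived human D1 preparation. Duplicate single-point testing at 25 uM first, then concentration series for actives; DMSO served as baseline, loss-of-signal scored.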

[2] = molecular target: human Neuropeptide Receptor Y1 (NPY1), NPY1R (gene 4886) (UniProt P25929); assay: NVS_GPCR_hNPY1: NovaScreen (NVS) G Protein-Coupled Receptor Assay for human Neuropeptide Receptor Y1 (NPY1) (AID 2283276)
Sequence of human Neuropeptide Receptor Y1 (NPY1), NPY1R (gene 4886) (P25929 whole entry, looked up): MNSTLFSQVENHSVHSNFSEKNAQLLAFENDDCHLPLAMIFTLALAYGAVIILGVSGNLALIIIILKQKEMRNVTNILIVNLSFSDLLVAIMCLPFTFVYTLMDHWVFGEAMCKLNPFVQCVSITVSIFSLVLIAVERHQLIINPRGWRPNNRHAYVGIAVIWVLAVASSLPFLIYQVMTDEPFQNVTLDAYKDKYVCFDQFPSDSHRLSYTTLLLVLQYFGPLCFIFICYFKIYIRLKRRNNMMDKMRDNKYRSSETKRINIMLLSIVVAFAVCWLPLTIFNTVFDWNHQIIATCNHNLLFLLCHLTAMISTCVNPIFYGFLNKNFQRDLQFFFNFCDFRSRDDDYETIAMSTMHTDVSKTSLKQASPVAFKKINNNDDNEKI
Procedure, shortened: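 Cell-free radioligand binding using receptor extracted from SK-N-MC cells, 1 h incubation, filter-based scintillation counting. Primary screen single concentration 25 uM in duplicate; actives followed in concentration series. Loss of bound signal scored versus DMSO.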

[3] = molecular target: human Orphanin, Opioid Related Nociceptin Receptor 1 (ORL1), OPRL1 (gene 4987) (UniProt P41146); assay: NVS_GPCR_hORL1: NovaScreen (NVS) G Protein-Coupled Receptor Assay for human Orphanin, Opioid Related Nociceptin Receptor 1 (ORL1) (AID 2283283)
Procedure, shortened: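 Filter-based radioligand displacement with receptor extracted from HEK293 cells, read 1 hour after dosing by scintillation counting. Duplicate single-point screen at 25 uM; qualifying chemicals then run in concentration-response to 50 uM, analysed relative to DMSO.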

[4] = molecular target: rat Serotonin, 5-Hydroxytryptamine Receptor 1 (5HT1), Non-Selective Binding, Htr1a (gene 24473) (UniProt P19327); assay: NVS_GPCR_r5HT1_NonSelective: NovaScreen (NVS) G Protein-Coupled Receptor Assay for rat Serotonin, 5-Hydroxytryptamine Receptor 1 (5HT1), Non-Selective Binding (AID 2283286)
Sequence of rat Serotonin, 5-Hydroxytryptamine Receptor 1 (5HT1), Non-Selective Binding, Htr1a (gene 24473) (P19327 whole entry, looked up): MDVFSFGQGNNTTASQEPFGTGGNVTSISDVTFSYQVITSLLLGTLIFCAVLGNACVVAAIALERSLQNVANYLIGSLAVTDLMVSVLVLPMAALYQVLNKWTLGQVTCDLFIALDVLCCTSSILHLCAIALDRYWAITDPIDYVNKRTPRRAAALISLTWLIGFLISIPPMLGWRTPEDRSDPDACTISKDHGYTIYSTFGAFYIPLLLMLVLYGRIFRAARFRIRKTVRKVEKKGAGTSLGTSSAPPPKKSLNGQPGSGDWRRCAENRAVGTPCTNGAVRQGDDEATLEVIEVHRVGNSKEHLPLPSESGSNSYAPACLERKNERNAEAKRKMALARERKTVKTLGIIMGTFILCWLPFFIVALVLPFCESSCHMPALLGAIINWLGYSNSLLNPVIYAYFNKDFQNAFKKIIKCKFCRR
Procedure, shortened: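 Rat cortical membranes, radioligand displacement, 1 h incubation, read by filter scintillation. Primary screen in duplicate at 25 uM. Hits (e.g. ≥30% inhibition) went to concentration-response up to 50 uM, fitted as loss of binding versus DMSO.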

[5] = molecular target: human Opioid Receptor Mu (Opiate Mu), OPRM1 (gene 4988) (UniProt P35372); assay: NVS_GPCR_hOpiate_mu: NovaScreen (NVS) G Protein-Coupled Receptor Assay for human Opioid Receptor Mu (Opiate Mu) (AID 2283290);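 also: hits lower bound tracer signal versus DMSO meaning displacement of the ligand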
Sequence of human Opioid Receptor Mu (Opiate Mu), OPRM1 (gene 4988) (P35372 whole entry, looked up): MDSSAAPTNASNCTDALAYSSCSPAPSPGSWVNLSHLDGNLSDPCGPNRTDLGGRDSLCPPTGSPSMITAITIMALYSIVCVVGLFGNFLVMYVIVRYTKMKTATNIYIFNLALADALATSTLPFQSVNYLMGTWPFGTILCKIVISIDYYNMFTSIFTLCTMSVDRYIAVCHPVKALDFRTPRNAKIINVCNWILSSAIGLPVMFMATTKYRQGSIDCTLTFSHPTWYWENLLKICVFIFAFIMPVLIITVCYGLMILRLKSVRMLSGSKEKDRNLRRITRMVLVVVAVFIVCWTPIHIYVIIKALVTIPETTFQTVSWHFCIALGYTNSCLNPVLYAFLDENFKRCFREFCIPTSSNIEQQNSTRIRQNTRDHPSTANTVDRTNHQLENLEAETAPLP
Procedure, shortened: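 Primary screen in duplicate at 25 uM, with actives followed in concentration series. CHO-derived receptor membranes, cell-free; bound radioligand read by scintillation counting after filtration at 2.5 h, decrease scored against DMSO.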

[6] = molecular target: Muscarinic acetylcholine receptor M1 (Homo sapiens) (UniProt P11229); assay: NVS_GPCR_hM1: NovaScreen (NVS) G Protein-Coupled Receptor Assay for human Muscarinic, M1 Receptor (AID 2283270)
Sequence of Muscarinic acetylcholine receptor M1 (Homo sapiens) (P11229 whole entry, looked up): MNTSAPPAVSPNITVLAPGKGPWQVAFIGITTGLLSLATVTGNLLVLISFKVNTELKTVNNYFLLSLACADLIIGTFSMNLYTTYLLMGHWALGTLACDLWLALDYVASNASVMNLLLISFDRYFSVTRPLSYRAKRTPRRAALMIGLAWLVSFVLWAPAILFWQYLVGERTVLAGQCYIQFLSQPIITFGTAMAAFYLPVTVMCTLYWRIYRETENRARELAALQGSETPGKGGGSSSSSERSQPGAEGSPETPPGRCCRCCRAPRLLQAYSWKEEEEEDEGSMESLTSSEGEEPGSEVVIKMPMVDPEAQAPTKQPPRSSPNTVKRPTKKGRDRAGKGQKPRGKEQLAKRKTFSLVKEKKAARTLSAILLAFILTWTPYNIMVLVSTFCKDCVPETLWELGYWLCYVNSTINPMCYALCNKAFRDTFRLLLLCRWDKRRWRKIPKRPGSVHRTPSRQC
Procedure, shortened: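 Cell-free radioligand displacement using membrane protein extracted from CHO cells, read by filter-based scintillation counting 1 h after dosing. Loss of bound signal fitted versus DMSO; primary screen single concentration 25 uM in duplicate, actives followed by concentration series.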

[7] = molecular target: human Leukotriene B4 Receptor 1 (LTB4-BLT1), LTB4R (gene 1241) (UniProt Q15722); assay: NVS_GPCR_hLTB4_BLT1: NovaScreen (NVS) G Protein-Coupled Receptor Assay for human Leukotriene B4 Receptor 1 (LTB4-BLT1) (AID 2283271)
Sequence of human Leukotriene B4 Receptor 1 (LTB4-BLT1), LTB4R (gene 1241) (Q15722 whole entry, looked up): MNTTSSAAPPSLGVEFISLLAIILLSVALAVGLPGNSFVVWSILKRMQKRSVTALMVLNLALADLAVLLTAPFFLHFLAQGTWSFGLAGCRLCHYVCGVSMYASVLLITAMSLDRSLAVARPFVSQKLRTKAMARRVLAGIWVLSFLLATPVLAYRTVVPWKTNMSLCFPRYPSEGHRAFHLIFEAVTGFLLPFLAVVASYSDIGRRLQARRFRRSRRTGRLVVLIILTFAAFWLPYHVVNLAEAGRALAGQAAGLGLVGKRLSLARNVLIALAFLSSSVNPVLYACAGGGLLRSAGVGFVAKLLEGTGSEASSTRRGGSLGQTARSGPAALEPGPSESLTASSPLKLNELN
Procedure, shortened: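 Radioligand displacement binding on receptor extracted from human neutrophils, cell-free, 1 h after dosing; filter-based scintillation counting. Primary screen in duplicate at 25 uM, actives retested in concentration-response up to 50 uM; loss of signal versus DMSO.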

[8] = molecular target: Muscarinic acetylcholine receptor M3 (Homo sapiens) (UniProt P20309); assay: NVS_GPCR_hM3: NovaScreen (NVS) G Protein-Coupled Receptor Assay for human Muscarinic, M3 Receptor (AID 2283272)
Sequence of Muscarinic acetylcholine receptor M3 (Homo sapiens) (P20309 whole entry, looked up): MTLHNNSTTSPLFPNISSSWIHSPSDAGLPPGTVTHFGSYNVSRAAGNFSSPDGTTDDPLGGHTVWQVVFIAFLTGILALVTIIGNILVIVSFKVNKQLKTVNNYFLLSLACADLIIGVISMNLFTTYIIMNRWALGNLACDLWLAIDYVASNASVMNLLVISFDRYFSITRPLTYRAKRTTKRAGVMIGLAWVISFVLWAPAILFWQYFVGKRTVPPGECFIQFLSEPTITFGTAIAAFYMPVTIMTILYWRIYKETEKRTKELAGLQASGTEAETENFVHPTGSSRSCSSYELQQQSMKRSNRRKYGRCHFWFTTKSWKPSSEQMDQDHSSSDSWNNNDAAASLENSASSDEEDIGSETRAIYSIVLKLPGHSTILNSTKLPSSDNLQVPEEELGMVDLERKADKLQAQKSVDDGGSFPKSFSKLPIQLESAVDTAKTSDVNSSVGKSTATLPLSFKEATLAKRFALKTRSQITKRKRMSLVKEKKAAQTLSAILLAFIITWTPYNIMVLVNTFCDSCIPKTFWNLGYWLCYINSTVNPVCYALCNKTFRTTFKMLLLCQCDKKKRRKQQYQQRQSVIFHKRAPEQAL
Procedure, shortened: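 Radioligand displacement binding on human M3 receptor in CHO-derived membranes, 1 h incubation, filter-based scintillation counting. Primary screen in duplicate at 25 uM; actives followed up in concentration series; loss of signal versus DMSO.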

[9] = molecular target: Muscarinic acetylcholine receptor M2 (Homo sapiens) (UniProt P08172); assay: NVS_GPCR_hM2: NovaScreen (NVS) G Protein-Coupled Receptor Assay for human Muscarinic, M2 Receptor (AID 2283273)
Sequence of Muscarinic acetylcholine receptor M2 (Homo sapiens) (P08172 whole entry, looked up): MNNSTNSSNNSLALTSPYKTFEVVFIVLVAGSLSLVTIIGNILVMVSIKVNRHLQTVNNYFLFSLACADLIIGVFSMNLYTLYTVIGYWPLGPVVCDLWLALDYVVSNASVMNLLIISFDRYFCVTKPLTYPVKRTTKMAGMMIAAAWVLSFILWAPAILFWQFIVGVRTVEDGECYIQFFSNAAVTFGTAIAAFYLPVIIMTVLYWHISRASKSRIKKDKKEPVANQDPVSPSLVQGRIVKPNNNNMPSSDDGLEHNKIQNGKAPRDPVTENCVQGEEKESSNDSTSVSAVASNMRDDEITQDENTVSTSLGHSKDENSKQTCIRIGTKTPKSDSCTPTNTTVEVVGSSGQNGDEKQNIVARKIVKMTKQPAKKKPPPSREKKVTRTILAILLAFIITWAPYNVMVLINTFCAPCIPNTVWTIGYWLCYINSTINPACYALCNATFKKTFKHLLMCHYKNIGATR
Procedure, shortened: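 Cell-free radioligand binding using membranes from CHO cells expressing the receptor; filter-based scintillation counting after 1 hour of compound exposure. Loss of specific binding relative to DMSO baseline; primary screen at 25 uM in duplicate, actives then run in concentration series.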

[10] = molecular target: human Muscarinic, M4 Receptor, CHRM4 (gene 1132) (UniProt P08173); assay: NVS_GPCR_hM4: NovaScreen (NVS) G Protein-Coupled Receptor Assay for human Muscarinic, M4 Receptor (AID 2283274)
Sequence of human Muscarinic, M4 Receptor, CHRM4 (gene 1132) (P08173 whole entry, looked up): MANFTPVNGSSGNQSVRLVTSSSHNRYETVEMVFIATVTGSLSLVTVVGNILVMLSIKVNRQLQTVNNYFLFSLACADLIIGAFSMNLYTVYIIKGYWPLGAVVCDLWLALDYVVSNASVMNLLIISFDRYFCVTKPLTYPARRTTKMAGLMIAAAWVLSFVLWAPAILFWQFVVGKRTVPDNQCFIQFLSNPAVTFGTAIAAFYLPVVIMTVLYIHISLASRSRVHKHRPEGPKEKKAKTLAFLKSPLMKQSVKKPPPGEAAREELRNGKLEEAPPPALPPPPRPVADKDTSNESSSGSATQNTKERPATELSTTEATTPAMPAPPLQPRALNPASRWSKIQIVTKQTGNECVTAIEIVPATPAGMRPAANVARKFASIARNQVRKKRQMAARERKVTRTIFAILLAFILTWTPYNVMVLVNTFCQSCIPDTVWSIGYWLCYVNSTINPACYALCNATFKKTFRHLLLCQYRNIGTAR
Procedure, shortened: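 Cell-free radioligand displacement using CHO-derived human M4 receptor protein, 1 h after dosing; bound radioactivity by filtration and scintillation counting. Primary screen single 25 uM duplicate, actives followed in concentration series.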

[11] = molecular target: Neuropeptide Y receptor type 2 (Homo sapiens) (UniProt P49146); assay: NVS_GPCR_hNPY2: NovaScreen (NVS) G Protein-Coupled Receptor Assay for human Neuropeptide Receptor Y2 (NPY2) (AID 2283277)
Sequence of Neuropeptide Y receptor type 2 (Homo sapiens) (P49146 whole entry, looked up): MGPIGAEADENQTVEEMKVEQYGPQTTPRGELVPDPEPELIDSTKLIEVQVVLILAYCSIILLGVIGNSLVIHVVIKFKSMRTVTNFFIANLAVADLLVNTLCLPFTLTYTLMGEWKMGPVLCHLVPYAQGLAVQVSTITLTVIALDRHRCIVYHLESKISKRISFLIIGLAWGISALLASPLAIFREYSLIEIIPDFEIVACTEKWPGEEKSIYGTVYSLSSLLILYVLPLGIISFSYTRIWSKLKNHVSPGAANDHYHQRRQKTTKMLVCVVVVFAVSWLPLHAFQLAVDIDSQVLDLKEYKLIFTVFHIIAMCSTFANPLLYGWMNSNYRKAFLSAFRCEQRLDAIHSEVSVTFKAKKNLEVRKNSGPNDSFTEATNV
Procedure, shortened: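 Radioligand binding on membranes extracted from SK-N-MC cells, cell-free, read 1 h after dosing by filter-based scintillation counting. Loss of signal vs DMSO. Primary screen in duplicate at 25 uM; actives followed up in concentration-response up to 50 uM.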

[12] = molecular target: rat Adrenergic, Alpha 1, Non-selective Receptor (Adra1), Adra1a (gene 29412) (UniProt P43140); assay: NVS_GPCR_rAdra1_NonSelective: NovaScreen (NVS) G Protein-Coupled Receptor Assay for rat Adrenergic, Alpha 1, Non-selective Receptor (Adra1) (AID 2283289)
Sequence of rat Adrenergic, Alpha 1, Non-selective Receptor (Adra1), Adra1a (gene 29412) (P43140 whole entry, looked up): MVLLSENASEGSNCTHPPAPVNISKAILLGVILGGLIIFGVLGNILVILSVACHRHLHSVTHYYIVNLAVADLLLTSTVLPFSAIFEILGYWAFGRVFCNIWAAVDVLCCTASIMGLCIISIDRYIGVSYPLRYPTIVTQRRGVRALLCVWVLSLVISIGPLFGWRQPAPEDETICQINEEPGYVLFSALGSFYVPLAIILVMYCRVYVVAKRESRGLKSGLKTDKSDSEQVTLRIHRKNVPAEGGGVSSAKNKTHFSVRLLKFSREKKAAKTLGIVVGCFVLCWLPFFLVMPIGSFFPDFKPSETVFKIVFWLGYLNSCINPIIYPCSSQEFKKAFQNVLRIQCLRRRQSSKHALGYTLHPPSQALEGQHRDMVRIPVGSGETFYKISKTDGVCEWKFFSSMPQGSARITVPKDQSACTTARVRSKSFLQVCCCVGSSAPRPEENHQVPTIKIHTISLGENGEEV
Procedure, shortened: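 Rat forebrain membranes; radioligand displacement read by filter-based scintillation counting 1 h after dosing. Primary screen in duplicate at 25 uM; hits (e.g. ≥30% inhibition) rerun as concentration–response to 50 uM max. Fitted versus DMSO.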

[13] = molecular target: guinea pig Bradykinin Receptor B2 (BK2), BDKRB2 (gene 100135486) (UniProt O70526); assay: NVS_GPCR_gBK2: NovaScreen (NVS) G Protein-Coupled Receptor Assay for guinea pig Bradykinin Receptor B2 (BK2) (AID 2283292)
Procedure, shortened: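 Radioligand displacement on guinea pig ileum membranes for 1 h, read by filter-based scintillation counting; loss of signal relative to DMSO. Compounds were screened in duplicate at 25 uM, and those passing the threshold were retested in concentration-response up to 50 uM.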

[14] = system: rabbit Platelet Activating Factor Receptor (PAF), gene 100354046; assay: NVS_GPCR_rabPAF: NovaScreen (NVS) G Protein-Coupled Receptor Assay for rabbit Platelet Activating Factor Receptor (PAF) (AID 2283287)
Procedure, shortened: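 Rabbit platelet membrane preparation; radioligand displacement read by filter-based scintillation counting 1 h after dosing, loss of signal versus DMSO. Primary screen in duplicate at 25 uM, actives followed up in concentration series.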

[15] = molecular target: human Neurotensin Receptor (NTS), NTSR1 (gene 4923) (UniProt P30989); assay: NVS_GPCR_hNTS: NovaScreen (NVS) G Protein-Coupled Receptor Assay for human Neurotensin Receptor (NTS) (AID 2283279)
Procedure, shortened: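 Radioligand displacement on human NTSR1 protein from CHO cells, cell-free, 1 h, filter-based scintillation counting. Primary screen at 25 uM in duplicate; hits rerun in concentration-response up to 50 uM.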

[16] = molecular target: human Vasopressin 1A Receptor (V1A), AVPR1A (gene 552) (UniProt P37288); assay: NVS_GPCR_hV1A: NovaScreen (NVS) G Protein-Coupled Receptor Assay for human Vasopressin 1A Receptor (V1A) (AID 2283284)
Procedure, shortened: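 Cell-free radioligand displacement on human platelet preparations, 1.5 h incubation, filter-based scintillation counting. Chemicals first tested in duplicate at 25 uM; actives then run in concentration-response up to 50 uM, loss of signal fitted against DMSO.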

[17] = molecular target: mouse Cholecystokinin, CCK1 Receptor (CCKA), Cckar (gene 12425) (UniProt O08786); assay: NVS_GPCR_mCCKAPeripheral: NovaScreen (NVS) G Protein-Coupled Receptor Assay for mouse Cholecystokinin, CCK1 Receptor (CCKA) (AID 2283285)
Procedure, shortened: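 Radioligand competitive displacement on mouse pancreatic membranes, 2 h incubation; filter-based scintillation counting, loss of signal versus DMSO. Single-concentration screen at 25 uM in duplicate, actives retested in concentration-response up to 50 uM.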

[18] = system: 5-hydroxytryptamine receptor 2C (pig); assay: NVS_GPCR_p5HT2C: NovaScreen (NVS) G Protein-Coupled Receptor Assay for pig Serotonin, 5-Hydroxytryptamine Receptor 2C (5HT2C) (AID 2283288)
Procedure, shortened: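 Pig choroid plexus membranes; radioligand competitive binding, filter-based scintillation counting, read 1 h after dosing. Primary screen in duplicate at 25 uM; actives then run as concentration series; loss of signal versus DMSO baseline.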

Measured: AC50

O=c1[nH]sc2ccccc12
active: [1] 6.83 µM | [2] 4.62 µM | [3] 3.2 µM | [4] 40.4 µM
inactive: [5]

COc1ccc2cc(S(=O)(=O)N[C@H](CC(=O)N[C@H](Cc3ccc(CN4[C@H](C)CCC[C@@H]4C)cc3)C(=O)N(C)C(C)C)c3ccc4c(c3)OCO4)ccc2c1
active: [1] 30.2 µM | [6] 3.51 µM | [7] 11.6 µM | [8] 14.2 µM | [9] 0.535 µM | [10] 2.44 µM | [11] 2.17 µM | [12] 15.7 µM | [5] 8.69 µM | [13] 13.8 µM

O=C1c2ccccc2C(=O)N1CCc1noc(-c2ccc(CN3CCCCCC3)s2)n1
inactive: [7]
active: [6] 7.52 µM | [8] 3.96 µM | [9] 2.83 µM | [10] 7.92 µM | [14] 3.11 µM | [12] 9.19 µM

CCCCCCCCCCCC[N+](C)(C)C
active: [1] 16.1 µM | [6] 4.64 µM | [8] 3.43 µM | [9] 1.39 µM | [10] 2.77 µM | [2] 16 µM | [11] 38.9 µM | [15] 11.7 µM | [17] 20.6 µM | [14] 9.15 µM | [18] 25 µM
inactive: [16] | [5]

Cc1occc1C(=O)Nc1ccc(C(=O)N2CCC(F)(F)/C(=C\C(=O)N3CCC(N4CCCCC4)CC3)c3ccccc32)cc1
active: [9] 4.43 µM | [10] 7.11 µM | [16] 0.00237 µM | [14] 2.76 µM | [12] 6.08 µM
inactive: [18]

CC1(C)NC(=O)N(c2ccc([N+](=O)[O-])c(C(F)(F)F)c2)C1=O
inactive: [1]

COc1cccc([C@H](O)C2CCN(CCc3ccc(F)cc3)CC2)c1OC
inactive: [8]
active: [4] 25 µM | [5] 12.6 µM
